Inconclusive results are not listed. Where a call stands in place of a potency, no number is given. Active and inactive are the calls of the source. Calls follow the shape of the dose curve; as a rule, active = well fitted inhibition curve with a large enough effect; inconclusive = small, poorly fitted or top-dose-only effect; inactive = flat fitted curve, though single readings scatter.

The values that follow come from PubChem BioAssay (NCATS).
Potency is read from the fitted curve at half-maximal effect.

For this assay, the target named is Glutathione peroxidase 1 (Homo sapiens) (UniProt P07203). The assay is described as follows: Primary qHTS Assay for Inhibitors of Recombinant Selenoprotein Glutathione Peroxidase 1 (GPX1) (AID 1845191). Also: nearly all actives have a fitted effect of over 65% in size. As to conditions: recombinant GPX1, GR-coupled NADPH fluorescence, 15 min; series mostly up to 48.8 µM. The source says: Assay Provider: Elias S.J. Arner MD PhD.
Glutathione peroxidase 1 (Homo sapiens), sequence (P07203 whole entry, looked up): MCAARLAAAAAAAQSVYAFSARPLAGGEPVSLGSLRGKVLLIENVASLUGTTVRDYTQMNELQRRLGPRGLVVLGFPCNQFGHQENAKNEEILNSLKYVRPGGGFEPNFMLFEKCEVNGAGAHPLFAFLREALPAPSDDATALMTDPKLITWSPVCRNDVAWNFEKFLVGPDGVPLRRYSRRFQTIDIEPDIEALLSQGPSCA
Department of Medical Biochemistry and Biophysics
Karolinska Institutet, Solna, Stockholm, Sweden
Selenoprotein glutathione peroxidases (GPX), like the ubiquitously expressed GPX1 and the ferroptosis modulator GPX4, enact their antioxidant activities by reducing hydroperoxides using glutathione. […] GPX1 and GPX4 inhibitors have thus shown promise as anti-cancer agents. Existing inhibitors are often promiscuous, or modulate GPX activity only indirectly, so novel direct inhibitors identified through screening against GPX1 and GPX4 could be valuable. Here, we developed optimized glutathione reductase (GR)-coupled GPX assays for the biochemical high-throughput screen (HTS) of almost 12,000 compounds with known mechanisms of action. Initial hits were triaged using a GR counter-screen, assessed for isoform specificity using a separate GPX2 assay, and were assessed for general selenocysteine-targeting activity using a thioredoxin reductase (TXNRD1) assay. With this suite of assays, we identified novel GPX1/GPX2- and GPX4-specific inhibitors and can here present a validated pipeline for future discovery research for selenoprotein-targeting agents.
SEQUENCE No. (e.g., 1, 2, 3, etc.); […] (e.g., Cells, Incubation, Reagent, etc.); VALUE; DESCRIPTION.
1; Reagent 1; 3 uL; GPx1 enzyme or no enzyme control in 1536-well, black, solid Greiner assay plate.
2; Compound; 25 nL; Kalypsis pin tool (Wako USA) equipped with a 1536-well pin head.
3; Incubation; 30 min; room temperature.
4; Reagent 2; 1 uL; 10 nM GPX1, 1 mM GSH, 0.5 mM CHP, 0.5 mM NADPH, 100 nM GR, 0.01% BSA substrate
5; Detection; Fluorescence; ViewLux microplate reader, excitation 340 nm and emission 450 nm.
6; Incubation; 15 min; room temperature.
7; Detection; Fluorescence; ViewLux microplate reader, excitation 340 nm and emission 450 nm.
NOTES (numbers refer to Sequence numbers above)
1. 3 uL of 16.66 nM GPX1 and 0.016% BSA in assay buffer (50 mM Tris-HCl, 2 mM EDTA (pH 7.5), 150 mM NaCl) was added to columns 3-48 of 1536-well assay plates using a BioRAPTR Flying Reagent Dispenser (Let's Go Robotics (LGR), Carlsbad, CA). A no-enzyme control (0.01% BSA in TES assay buffer) was added to columns 1-2.
2. 25 nL of test compounds and DMSO controls were added to each well with a pin tool (Kalypsys).
3. The assay plates were incubated for 30 minutes at room temperature.
4. 1 uL of master mix (500 nM glutathione reductase (GR), 5 mM reduced glutathione (GSH), 2.5 mM NADPH in assay buffer) was added. 1 uL of cumene hydroperoxide (CHP) ([2.5 mM] in 50% EtOH) was then added within 5 minutes to initiate the reaction. Final concentrations were: 10 nM GPX1, 1 mM GSH, 0.5 mM CHP, 0.5 mM NADPH, 100 nM GR, 0.01% BSA.
5. Initial fluorescence readout (t=0) at 340/450 nm was measured using a ViewLux multimodal detector (PerkinElmer, Waltham, MA).
7. Endpoint fluorescence readout (t=15) at 340/450 nm was measured 15 min after room temperature incubation.
(Quantitative high-throughput screening tests each substance at several concentrations.)
For the molecule `COC(=O)c1ccc(=O)c2nc3/c(=C/O)c(O)cc(=O)c3[nH]c12`, the Potency entry is “inactive”.

For `CC(C)(N)c1cc(C(=O)N[C@@H]2CCc3ccc(Oc4ccnc5c4CCC(=O)N5)cc3C2)cc(C(F)(F)F)c1`, the Potency entry was “inactive”.

For `CC(C)(C)c1ccc(CNC(=S)NCc2ccc(NS(C)(=O)=O)c(F)c2)cc1`, the Potency is 14.3 µM (active).

`Cc1cc(-c2nc(C(=O)Nc3cn(C4CCOCC4)nc3C(N)=O)co2)ccn1`: the Potency entry was “inactive”.

For the molecule `C[C@@H](CN1CCC(n2c(=O)[nH]c3cc(Cl)ccc32)CC1)NC(=O)c1ccc2ccccc2c1`, the Potency result is “inactive”.

Turning to `O=C(O)c1ccc2c3c1cccc3c(=O)n1c3ccccc3nc21`, the Potency entry was “inactive”.

For `Cn1c(NC[C@@H](N)Cc2ccccc2)nc(-c2ccncc2)c(-c2ccc3ccccc3c2)c1=O`, the Potency result is “inactive”.

Regarding `COc1cc(/C=C\c2ccc(O)cc2)cc(OC)c1`, the Potency result was “inactive”.

With `CN(CCO)C1CCN(c2ccc(Nc3ncc4c5ccnc(F)c5n(C5CCCC5)c4n3)nc2)CC1`, the Potency result is “inactive”.

For `C/C=C(/COC(=O)/C(C)=C/C)C(=O)OC/C=C/c1ccc(OC)cc1`, the Potency result was “inactive”.

For the molecule `CC[C@H](CO)Nc1nc(Nc2cccc(-c3ccccn3)c2)c2ncn(C(C)C)c2n1`, the Potency entry is “inactive”.

On to `Cc1cn([C@H]2C[C@H](O)[C@@H](CO)O2)c(=O)nc1N`, for which the Potency result was “inactive”.

`Cc1ccc(-c2nn(C(C)(C)C)c3ncnc(N)c23)cc1`: the Potency result is “inactive”.

As for `O=C(Nc1ccc(S(=O)(=O)Nc2nccs2)cc1)c1cc(-c2ccccc2)nc2ccccc12`, the Potency entry is “inactive”.

For the molecule `O=C(NCCc1c[nH]c2ccc(O)cc12)c1ccc2ccccc2c1O`, the Potency result is “inactive”.

For `CSc1nc(N)cc(Oc2ccc(-c3nc(Nc4cccc(C(F)(F)F)c4)n[nH]3)cc2)n1`, the Potency result is “inactive”.

For the molecule `NC(=O)c1nc(F)c[nH]c1=O`, the Potency is 20.2 µM (active).

As to `Cc1cc2ncc(-c3ccccc3)nc2cc1C`, the Potency entry is “inactive”.

Consider `S=C(Nc1ccccc1)Nc1nccs1`, for which the Potency result was “inactive”.

For `O=C(/C=C/c1cccnc1)c1ccncc1`, the Potency result is “inactive”.

As for `Cc1ccc(NC2=CC(=O)c3sc(C)nc3C2=O)cc1`, the Potency result was “inactive”.

As for `COc1ccc2c(c1)CN(C(=O)CCN1CCC(Cc3ccccc3)CC1)CCS2`, the Potency result was “inactive”.

`O=C(c1ccc(F)c(F)c1Nc1ccc(I)cc1F)N1CC(O)([C@@H]2CCCCN2)C1`: the Potency result is “inactive”.

`Cc1ccc(C2(COC(=O)C(C)C)CO2)c(OC(=O)C(C)C)c1` (stereo not given): the Potency entry was “inactive”.

In the case of `CC/C=C\CC1C(=O)CCC1CC(=O)OC` (stereo not given), the Potency result was “inactive”.

As for `CC(C)c1ccc(NC(=O)C(c2ccccc2)N(C)C(=O)Cc2c[nH]c3ccccc23)cc1` (stereo not given), the Potency entry is “inactive”.

In the case of `CC(C)n1nc(-c2ccc(NC(=O)Nc3cccc(C(F)(F)F)c3)cc2)c2c(N)ncnc21`, the Potency entry was “inactive”.

Regarding `CC(C)(C)c1ccc(-c2nc3ccccc3[nH]2)cc1`, the Potency entry is “inactive”.

Take `C=CC(=O)Nc1cccc(C)c1Nc1ncc2cc(-c3c(Cl)c(OC)cc(OC)c3Cl)ccc2n1`: the Potency entry is “inactive”.

Take `COc1cccc(NC[C@@H](O)Cn2c3ccc(Br)cc3c3cc(Br)ccc32)c1`: the Potency result was “inactive”.

As for `C=CC(=O)N1CCN(C(=O)c2cc(-c3cc(Cl)ccc3Cl)c(Cl)cc2OC)CC1`, the Potency entry is “inactive”.

With `O=c1[nH]ccc2c(S(=O)(=O)N3CCCNCC3)cccc12`, the Potency entry was “inactive”.

Take `CCN(CCCOc1ccc2c(Nc3cc(CC(=O)Nc4cccc(F)c4)[nH]n3)ncnc2c1)CCOP(=O)(O)O`: the Potency entry was “inactive”.

`CC[N+](CC)(CC)CC`: the Potency entry is “inactive”.

As for `O=Nc1c2[nH]c3ccccc3nc-2c2ccccc12`, the Potency result was “inactive”.

Regarding `C=C1C(=O)O[C@@H]2[C@H]1[C@H](O)C[C@]1(C)[C@@H](O)CC=C(C)[C@@H]21`, the Potency entry was “inactive”.

In the case of `Cn1cc(-c2cc(Oc3cc(F)c(NC(=O)C4(C(=O)Nc5ccccc5)CC4)cc3F)ccn2)cn1`, the Potency result is “inactive”.

Turning to `N#Cc1c[nH]c2c(C(=O)N3CCN(CCc4ccc(F)cc4)CC3)cccc12`, the Potency result was “inactive”.

For `OCCn1cc(-c2ccc3c(c2)CC/C3=N\O)c(-c2ccncc2)n1`, the Potency entry is “inactive”.

Regarding `O=C1NC(=O)/C(=C/c2ccc3nccc(-c4ccncc4)c3c2)S1`, the Potency entry is “inactive”.
